This note sets out measurements from PubChem BioAssay AID602447 (National Center for Advancing Translational Sciences (NCATS), 2012).

Inconclusive results are not listed. Activity calls are given as the source filed them. No rule for the calls is given here.

Beta-2 adrenergic receptor (Homo sapiens), sequence (P07550 whole entry, looked up): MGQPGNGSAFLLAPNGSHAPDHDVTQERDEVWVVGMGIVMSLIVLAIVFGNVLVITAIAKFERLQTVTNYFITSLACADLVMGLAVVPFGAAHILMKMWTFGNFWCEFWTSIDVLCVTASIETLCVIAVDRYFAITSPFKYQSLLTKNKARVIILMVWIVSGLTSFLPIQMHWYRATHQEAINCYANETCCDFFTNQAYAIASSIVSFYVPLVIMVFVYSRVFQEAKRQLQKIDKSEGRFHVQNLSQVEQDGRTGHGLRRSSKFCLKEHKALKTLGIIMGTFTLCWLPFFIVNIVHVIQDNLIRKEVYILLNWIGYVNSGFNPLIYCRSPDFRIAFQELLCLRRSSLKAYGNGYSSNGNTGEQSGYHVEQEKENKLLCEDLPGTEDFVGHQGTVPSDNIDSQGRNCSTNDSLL

In the assay the target is Beta-2 adrenergic receptor (Homo sapiens) (UniProt P07550). Description: qHTS for antagonists of the Thyroid Stimulation Hormone Receptor: Hit Validation with Beta-2 Adrenergic Receptor. The conditions noted are these: B2AR-expressing cells, cAMP HTRF, antagonist counterscreen; hits give high values. An excerpt:
The thyroid-stimulating hormone receptor (TSHR) is a member of the 7 trans-membrane-spanning receptor (7TMR) family of cell surface receptors. TSHR-mediated hyperthyroidism is important in thyroid pathology. The development of small molecule antagonists of TSHR may lead to therapeutic approaches for TSHR-mediated hyperthyroidism caused by constitutively activating mutations or stimulating auto-antibodies associated with Graves' disease. Graves' disease is the leading cause of hyperthyroidism and is caused by autoantibodies that stimulate TSHR (TsAbs) causing thyroid growth and unregulated overproduction of thyroid hormones and existing treatments have liabilities (agranulocytosis). In addition, TSHRs are known to be expressed in multiple extrathyroidal tissues including bone, brain, kidney, testis, fat and cells of the immune system but the role of the TSHR in these tissues is not clear. Therefore, TSHR antagonists/inverse agonists could be used as probes of extrathyroidal TSHR function. Finally, TSHR inverse agonists, which are a subclass of antagonists that inhibit agonist-independent (or basal or constitutive) TSHR signaling, could be used to inhibit TSH-independent signaling in patients with recurrent or metastatic thyroid cancer who are receiving thyroid hormone to suppress TSH. In collaboration between scientist from the NCGC and the NIDDK, a miniaturized HTRF high-throughput screen was developed. It's a cell based assay, where an anti cAMP antibody contains a fluorescent cryptate tag (excitation 337 nm; emission 620 nm) and the acceptor is cAMP-d2 (excitation 620 nm; emission 665 nm). When antibody and cAMP-d2 interact and are excited by a 337 nm light, a FRET occurs resulting in emission at 665 nm. The assay is competition between cAMP-d2 and cAMP (from the cell lysate). The homogeneous protocol allows for one step dispense after stimulation that is automation friendly. This is a hit validation assay in a counterscreen using beta-2 adrenergic receptor, a closely related hormone receptor NIH Chemical Genomics Center [NCGC] NIH Molecular Libraries Probe Centers Network [MLPCN] Grant: MH090855 Assay Provider: Marvin Gershengorn, NIDDK
An anti cAMP antibody contains a fluorescent cryptate tag (excitation 337 nm; emission 620 nm) and the acceptor is cAMP-d2 (excitation 620 nm; emission 665 nm). When antibody and cAMP-d2 interact and are excited by a 337 nm light, a FRET occurs resulting in emission at 665 nm. The assay is competition between cAMP-d2 and cAMP (from the cell lysate). The homogeneous protocol allows for one step dispense after stimulation that is automation friendly.
For orientation: Quantitative high-throughput screening tests each substance at several concentrations.
For `O=C(COc1cccc2ccccc12)Nc1ccc(Cl)cc1C(=O)O`, the max inhibition was 85.8% (active).
For `O=C1/C(=C\c2cc([N+](=O)[O-])ccc2O)SC(=S)N1Cc1ccc(Cl)cc1` the value was 90.7% (active); for `O=S(=O)(Nc1cc(Cl)ccc1-n1cncn1)c1cc(Br)ccc1Br`, 72.6% (active).
For `O=C(Nc1ccc(Oc2ccc(Cl)cc2)c(Cl)c1)c1cc(I)cc(I)c1O` the value was 91.3% (active).
On to `CCn1nc([N+](=O)[O-])c(C(C#N)c2nc3cc(C(F)(F)F)ccc3s2)c(Cl)c1=O` (centres undefined), for which the max inhibition was 94.3% (active).
For `O=C(Nc1nc(-c2ccccc2)cs1)c1ccccc1NS(=O)(=O)c1ccc(F)cc1`, the max inhibition was 96% (active).
As to `O=C1NC(=S)S/C1=C\c1ccc(SCc2ccccc2)o1`, the max inhibition was 92.6% (active).
For `COc1ccc(-c2csc(/C(C#N)=C\c3ccc(O)c([N+](=O)[O-])c3)n2)cc1OC` the value was 94.4% (active); for `COc1ccc(OCC(=O)NC(=S)Nc2ccc(N3CCOCC3)c(Cl)c2)cc1`, 89.7% (active).
Regarding `Oc1c(Cl)cc(Cl)c(Cl)c1Cc1c(O)c(Cl)cc(Cl)c1Cl`, the max inhibition is 96.4% (active).
Regarding `CC(=O)Oc1c(C)cc(Cl)cc1C(=O)Nc1ccc([N+](=O)[O-])cc1Cl`, the max inhibition is 82.9% (active).
On to `CCSC1=NSC2=NC(=O)/C(=C\c3coc4ccccc4c3=O)C(=N)N12`, for which the max inhibition was 96.6% (active).
For `O=c1cc(C(F)(F)F)[nH]c2c(C(F)(F)F)cccc12` the value was 88.6% (active); for `Cc1ccc(-n2[nH]c(C)c(/C=N/Nc3ccc([N+](=O)[O-])cc3[N+](=O)[O-])c2=O)cc1C`, 88.7% (active).
